# From PubChem BioAssay (EPA / NIEHS)
# The source made the active and inactive calls. The calls were made as follows: active = hit-call score of the fitted dose curve at least 0.9, where 1 is the maximum; inactive = score below 0.9.
# What was measured:
# Settings in all cases: mRNA level, 48 h; actives raise or lower the signal
# CYP4A11 (gene 1579) = experiment: LTEA_HepaRG_CYP4A11: Life Technologies and Expression Analysis (LTEA) Assay for CYP4A11 using HepaRG (AID 2283486)
# Procedure, shortened: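 Readout is CYP4A11 mRNA induction or suppression (qRT-PCR, ACTB/GAPDH/POLR2A normalization) in human HepaRG cells after 48 h chemical treatment, concentrations to 100 uM in 0.5% DMSO, fitted bidirectionally against vehicle.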
# [1] = read-out: Cytochrome P450 3A4 (Homo sapiens) (UniProt P08684); experiment: LTEA_HepaRG_CYP3A4: Life Technologies and Expression Analysis (LTEA) Assay for CYP3A4 using HepaRG (AID 2283487)
# Procedure, shortened: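 CYP3A4 transcript measured by TaqMan qRT-PCR and normalized to three housekeeping genes after 48 h chemical exposure of human HepaRG cells. Top concentration 100 uM, half-log steps, 0.5% DMSO vehicle; gain or loss fitted against DMSO baseline.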
# [2] = read-out: DNA damage-inducible transcript 3 (DDIT3), DDIT3 (gene 1649); experiment: LTEA_HepaRG_DDIT3: Life Technologies and Expression Analysis (LTEA) Assay for DNA damage-inducible transcript 3 (DDIT3) using HepaRG (AID 2283488)
# Procedure, shortened: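 DDIT3 transcript was quantified by qRT-PCR with ACTB/GAPDH/POLR2A normalization after 48 h chemical treatment of differentiated HepaRG cells in 0.5% DMSO. Dosing was eight-point, half-log, top 100 uM, duplicate wells. Curves fitted bidirectionally versus DMSO.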
# [3] = read-out: Pro-epidermal growth factor (Homo sapiens) (UniProt P01133); experiment: LTEA_HepaRG_EGF: Life Technologies and Expression Analysis (LTEA) Assay for Epidermal growth factor (EGF) using HepaRG (AID 2283489)
# Procedure, shortened: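 EGF expression changes in human HepaRG cells are scored by bidirectional fitting relative to 0.5% DMSO controls. Chemicals are tested at eight half-log concentrations up to 100 uM for 48 h in serum-free induction medium.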
# [4] = read-out: Early growth response protein 1 (EGR1) transcription factor, EGR1 (gene 1958); experiment: LTEA_HepaRG_EGR1: Life Technologies and Expression Analysis (LTEA) Assay for Early growth response protein 1 (EGR1) transcription factor using HepaRG (AID 2283490)
# Procedure, shortened: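 EGR1 expression change in human HepaRG after 48 h chemical exposure, assessed by housekeeping-normalized qRT-PCR; concentration-response up to 100 uM, fitted in both directions against DMSO controls.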
# [5] = read-out: Ezrin (EZR), EZR (gene 7430); experiment: LTEA_HepaRG_EZR: Life Technologies and Expression Analysis (LTEA) Assay for Ezrin (EZR) using HepaRG (AID 2283491)
# Procedure, shortened: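 HepaRG, 48 h chemical exposure, 8-pt half-log series from 100 uM, 0.5% DMSO vehicle, duplicates. Read-out: EZR mRNA by TaqMan qRT-PCR (Fluidigm array), housekeeping-normalized; bidirectional curve fit vs DMSO baseline.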
# [6] = read-out: Cytochrome P450 3A7 (Homo sapiens) (UniProt P24462); experiment: LTEA_HepaRG_CYP3A7: Life Technologies and Expression Analysis (LTEA) Assay for CYP3A7 using HepaRG (AID 2283492)
# Procedure, shortened: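 Cells were thawed, plated, cultured 48 h, then treated for a further 48 h with chemicals (eight-point half-log series from 100 uM, 0.5% DMSO). RNA was isolated and CYP3A7 expression quantified by qRT-PCR normalised to ACTB, GAPDH and POLR2A.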
# CYP3A5 (gene 1577) = experiment: LTEA_HepaRG_CYP3A5: Life Technologies and Expression Analysis (LTEA) Assay for CYP3A5 using HepaRG (AID 2283493)
# Procedure, shortened: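 mRNA levels were quantified by qRT-PCR on Fluidigm arrays and normalized to three housekeeping genes. Differentiated HepaRG cells received 48 h exposure (top 100 uM, half-log steps, 0.5% DMSO vehicle, duplicate); bidirectional fitting versus DMSO.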
# [7] = read-out: Cytochrome P450 4A22 (Homo sapiens) (UniProt Q5TCH4); experiment: LTEA_HepaRG_CYP4A22: Life Technologies and Expression Analysis (LTEA) Assay for Cytochrome P450 4A22 (CYP4A22) using HepaRG (AID 2283495)
# Procedure, shortened: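 Cryopreserved HepaRG cells, plated and cultured 48 h, then switched to serum-free induction medium and treated 48 h (duplicates, up to 100 uM, half-log steps, 0.5% DMSO). Expression change of CYP4A22 was fitted bidirectionally against vehicle.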
# [8] = read-out: Cytochrome P450 7A1 (Homo sapiens) (UniProt P22680); experiment: LTEA_HepaRG_CYP7A1: Life Technologies and Expression Analysis (LTEA) Assay for Cytochrome P450 7A1 (CYP7A1) using HepaRG (AID 2283496)
# Procedure, shortened: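 HepaRG, 48 h exposure, 8-pt half-log series from 100 uM, 0.5% DMSO vehicle, duplicates. Readout: TaqMan qRT-PCR mRNA vs three housekeeping genes; bidirectional curve fit against DMSO baseline.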
# [9] = read-out: Glutathione S-Transferase (GSTA2), GSTA2 (gene 2939); experiment: LTEA_HepaRG_GSTA2: Life Technologies and Expression Analysis (LTEA) Assay for Glutathione S-Transferase (GSTA2) using HepaRG (AID 2283497)
# Procedure, shortened: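 Oxidative-stress marker GSTA2 is quantified by TaqMan qRT-PCR in HepaRG cultures treated 48 h across an eight-point range to 100 uM. Expression is normalized to endogenous controls and compared with 0.5% DMSO vehicle.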
# [10] = read-out: Glutamate-cysteine ligase catalytic (GCLC), GCLC (gene 2729); experiment: LTEA_HepaRG_GCLC: Life Technologies and Expression Analysis (LTEA) Assay for Glutamate-cysteine ligase catalytic (GCLC) using HepaRG (AID 2283498)
# Procedure, shortened: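 Oxidative-stress marker GCLC is measured as mRNA change in human HepaRG liver cells after 48 h chemical treatment in 0.5% DMSO, eight concentrations from 100 uM. Activity is fitted bidirectionally against vehicle.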
# [11] = read-out: Glutamate-cysteine ligase regulatory (GCLM), GCLM (gene 2730); experiment: LTEA_HepaRG_GCLM: Life Technologies and Expression Analysis (LTEA) Assay for Glutamate-cysteine ligase regulatory (GCLM) using HepaRG (AID 2283500)
# Procedure, shortened: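 GCLM expression quantified by qRT-PCR, normalized to three housekeeping genes, after 48 h chemical treatment of HepaRG cells in duplicate at 8 concentrations (top 100 uM, half-log steps, 0.5% DMSO). Changes fitted both directions against vehicle.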
# [12] = read-out: Glutathione S-transferase M3 (GSTM3), GSTM3 (gene 2947); experiment: LTEA_HepaRG_GSTM3: Life Technologies and Expression Analysis (LTEA) Assay for Glutathione S-transferase M3 (GSTM3) using HepaRG (AID 2283501)
# Procedure, shortened: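 Changes in GSTM3 expression, an oxidative-stress marker, were scored by bidirectional curve fitting against 0.5% DMSO vehicle. Human HepaRG cultures received chemicals for 48 h in duplicate, highest concentration 100 uM with half-log dilutions.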
# [13] = read-out: 3-Hydroxy-3-Methylglutaryl-CoA Synthase 2 (HMGCS2), HMGCS2 (gene 3158); experiment: LTEA_HepaRG_HMGCS2: Life Technologies and Expression Analysis (LTEA) Assay for 3-Hydroxy-3-Methylglutaryl-CoA Synthase 2 (HMGCS2) using HepaRG (AID 2283504)
# Procedure, shortened: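 Expression of HMGCS2 in human HepaRG liver cells is measured by qRT-PCR 48 h after dosing (highest 100 uM, half-log series, 0.5% DMSO). Values come from bidirectional concentration-response fitting with DMSO as baseline.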
# HGF (gene 3082) = experiment: LTEA_HepaRG_HGF: Life Technologies and Expression Analysis (LTEA) Assay for Hepatocyte Growth Facto (HGF) using HepaRG (AID 2283505)
# Procedure, shortened: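 Gain or loss of HGF mRNA in human HepaRG liver cells after 48 h chemical exposure; eight concentrations up to 100 uM with 0.5% DMSO vehicle, quantified by TaqMan qRT-PCR.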
# [14] = read-out: Hypoxia-inducible factor 1-alpha (Homo sapiens) (UniProt Q16665); experiment: LTEA_HepaRG_HIF1A: Life Technologies and Expression Analysis (LTEA) Assay for Hypoxia-inducible factor 1 (HIF1A) Trancription factor using HepaRG (AID 2283503)
# Procedure, shortened: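 HIF1A transcript level read by qRT-PCR (ACTB, GAPDH, POLR2A normalization) after 48 h chemical exposure of HepaRG cultures. Eight half-log concentrations, top 100 uM, 0.5% DMSO vehicle, duplicates; bidirectional curve fit against DMSO baseline.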
# [15] = read-out: Heat shock 70 kDa protein 1 (HSPA1A), gene 3303; experiment: LTEA_HepaRG_HSPA1A: Life Technologies and Expression Analysis (LTEA) Assay for Heat shock 70 kDa protein 1 (HSPA1A) using HepaRG (AID 2283502)
# Procedure, shortened: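 HSPA1A expression measured by qRT-PCR with ACTB/GAPDH/POLR2A normalization; curves fitted in both directions relative to DMSO vehicle. Exposure: 48 h in HepaRG cells, duplicate 8-point half-log series from 100 uM, 0.5% DMSO, serum-free induction medium.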
# [16] = read-out: Fatty Acid-Binding Protein 1 (FABP1), FABP1 (gene 2168); experiment: LTEA_HepaRG_FABP1: Life Technologies and Expression Analysis (LTEA) Assay for Fatty Acid-Binding Protein 1 (FABP1) using HepaRG (AID 2283494)
# Procedure, shortened: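 Values reflect bidirectional concentration-response fitting of FABP1 mRNA change against 0.5% DMSO controls. Human HepaRG cultures received eight half-log doses (top 100 uM) for 48 h; expression quantified by TaqMan qRT-PCR with housekeeping-gene normalization.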
# [17] = read-out: growth arrest and DNA damage 45 (GADD45G), GADD45G (gene 10912); experiment: LTEA_HepaRG_GADD45G: Life Technologies and Expression Analysis (LTEA) Assay for growth arrest and DNA damage 45 (GADD45G) using HepaRG (AID 2283499)
# Procedure, shortened: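 Human hepatic HepaRG line treated 48 h with chemicals (eight concentrations, half-log steps from 100 uM); transcript induction or repression of GADD45G scored by qRT-PCR versus DMSO vehicle.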
# Sequence of Cytochrome P450 3A7 (Homo sapiens) (P24462 whole entry, looked up): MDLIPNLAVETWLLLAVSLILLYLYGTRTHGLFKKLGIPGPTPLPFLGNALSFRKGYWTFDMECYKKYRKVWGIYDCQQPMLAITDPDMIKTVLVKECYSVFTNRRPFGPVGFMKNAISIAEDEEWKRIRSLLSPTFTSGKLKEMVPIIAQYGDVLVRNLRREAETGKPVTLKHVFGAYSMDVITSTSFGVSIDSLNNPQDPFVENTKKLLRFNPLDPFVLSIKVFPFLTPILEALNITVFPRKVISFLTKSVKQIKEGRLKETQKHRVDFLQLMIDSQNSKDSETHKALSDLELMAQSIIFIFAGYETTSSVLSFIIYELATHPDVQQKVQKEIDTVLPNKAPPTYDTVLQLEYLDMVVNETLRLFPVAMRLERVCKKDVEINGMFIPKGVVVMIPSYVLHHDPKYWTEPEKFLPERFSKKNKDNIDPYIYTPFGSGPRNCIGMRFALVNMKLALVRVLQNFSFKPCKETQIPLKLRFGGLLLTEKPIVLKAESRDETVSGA
# Sequence of Cytochrome P450 3A4 (Homo sapiens) (P08684 whole entry, looked up): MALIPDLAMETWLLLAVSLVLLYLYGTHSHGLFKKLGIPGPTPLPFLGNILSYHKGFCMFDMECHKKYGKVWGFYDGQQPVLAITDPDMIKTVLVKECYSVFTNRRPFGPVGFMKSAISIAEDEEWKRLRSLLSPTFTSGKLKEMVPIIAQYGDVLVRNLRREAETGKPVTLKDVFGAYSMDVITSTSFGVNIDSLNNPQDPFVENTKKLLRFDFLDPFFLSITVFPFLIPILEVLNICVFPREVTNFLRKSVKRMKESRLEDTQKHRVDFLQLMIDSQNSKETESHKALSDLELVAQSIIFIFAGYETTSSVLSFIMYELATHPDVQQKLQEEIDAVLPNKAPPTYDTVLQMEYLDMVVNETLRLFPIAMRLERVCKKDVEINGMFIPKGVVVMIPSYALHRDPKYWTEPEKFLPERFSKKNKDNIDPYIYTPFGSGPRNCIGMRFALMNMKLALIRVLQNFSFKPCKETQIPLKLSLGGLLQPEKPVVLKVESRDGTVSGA
# Sequence of Hypoxia-inducible factor 1-alpha (Homo sapiens) (Q16665 whole entry, looked up): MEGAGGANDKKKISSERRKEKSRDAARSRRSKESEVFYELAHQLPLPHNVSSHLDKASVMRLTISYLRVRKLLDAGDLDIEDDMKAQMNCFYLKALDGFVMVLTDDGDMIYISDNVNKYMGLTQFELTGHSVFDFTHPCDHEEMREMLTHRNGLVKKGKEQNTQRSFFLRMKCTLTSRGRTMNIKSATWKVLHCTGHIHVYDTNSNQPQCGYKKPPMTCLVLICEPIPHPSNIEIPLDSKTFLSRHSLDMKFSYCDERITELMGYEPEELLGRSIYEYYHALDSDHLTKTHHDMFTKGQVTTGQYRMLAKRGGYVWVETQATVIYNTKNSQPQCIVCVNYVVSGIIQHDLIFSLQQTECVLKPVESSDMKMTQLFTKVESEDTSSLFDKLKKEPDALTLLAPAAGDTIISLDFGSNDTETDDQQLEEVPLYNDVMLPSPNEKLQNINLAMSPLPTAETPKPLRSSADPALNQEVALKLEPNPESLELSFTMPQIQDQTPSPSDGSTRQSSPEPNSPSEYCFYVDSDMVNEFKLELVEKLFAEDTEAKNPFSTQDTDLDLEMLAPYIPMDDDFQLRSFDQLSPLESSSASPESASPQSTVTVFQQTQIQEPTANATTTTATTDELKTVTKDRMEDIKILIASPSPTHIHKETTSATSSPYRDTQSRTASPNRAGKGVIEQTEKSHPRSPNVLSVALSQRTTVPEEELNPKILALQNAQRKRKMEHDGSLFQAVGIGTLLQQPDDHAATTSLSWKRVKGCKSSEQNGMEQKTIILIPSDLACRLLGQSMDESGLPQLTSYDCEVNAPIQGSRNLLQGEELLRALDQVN
smiles,measurement,setting,value
Oc1ccc(O)cc1,outcome,CYP4A11 (gene 1579),inactive
same,outcome,[1],inactive
same,outcome,[2],inactive
same,outcome,[3],inactive
same,outcome,[4],inactive
same,outcome,[5],inactive
same,outcome,[6],inactive
same,outcome,CYP3A5 (gene 1577),inactive
same,outcome,[7],inactive
same,outcome,[8],inactive
same,outcome,[9],inactive
same,outcome,[10],inactive
same,outcome,[11],inactive
same,outcome,[12],inactive
same,outcome,[13],inactive
same,outcome,HGF (gene 3082),inactive
S=c1[nH]c2ccccc2s1,outcome,CYP4A11 (gene 1579),inactive
same,outcome,[1],inactive
same,outcome,[2],inactive
same,outcome,[3],inactive
same,outcome,[4],inactive
same,outcome,[5],inactive
same,outcome,[6],inactive
same,outcome,CYP3A5 (gene 1577),inactive
same,outcome,[7],inactive
same,outcome,[8],inactive
same,outcome,[9],inactive
same,outcome,[10],inactive
same,outcome,[11],inactive
same,outcome,[12],inactive
same,outcome,[14],inactive
same,outcome,[13],inactive
same,outcome,HGF (gene 3082),inactive
COC(=O)[C@H]1[C@H]2C[C@@H]3c4[nH]c5cc(OC)ccc5c4CCN3C[C@H]2C[C@@H](OC(=O)c2cc(OC)c(OC)c(OC)c2)[C@@H]1OC,AC50,CYP4A11 (gene 1579),48.8 µM (active)
same,AC50,[2],55.1 µM (active)
same,AC50,[3],42.2 µM (active)
same,AC50,[4],64.2 µM (active)
same,AC50,[5],8.38 µM (active)
same,AC50,[9],60.1 µM (active)
same,outcome,[10],inactive
same,outcome,[11],inactive
same,AC50,[12],42.2 µM (active)
same,AC50,[15],42.2 µM (active)
same,AC50,[13],57.8 µM (active)
same,outcome,HGF (gene 3082),inactive
CN(C)CCCN1c2ccccc2Sc2ccc(Cl)cc21,AC50,CYP4A11 (gene 1579),84.7 µM (active)
same,AC50,[2],61.3 µM (active)
same,outcome,[3],inactive
same,AC50,[4],88.2 µM (active)
same,outcome,[5],inactive
same,outcome,[6],inactive
same,AC50,CYP3A5 (gene 1577),83.7 µM (active)
same,AC50,[16],88.3 µM (active)
same,outcome,[7],inactive
same,AC50,[8],81.3 µM (active)
same,AC50,[9],86.4 µM (active)
same,outcome,[10],inactive
same,AC50,[17],49.7 µM (active)
same,outcome,[11],inactive
same,outcome,[12],inactive
same,AC50,[13],68.6 µM (active)
same,outcome,HGF (gene 3082),inactive
